# MITF TRPM1 HTS: activators of MITF-driven TRPM1 promoter reporter, primary screen, cell-based, SK-MEL-5, luciferase, single point. AID 588334, 2011. 300,000 compounds, 0.75% hits. activation, % at 12.5 µM. SK-MEL-5 TRPM1-promoter luciferase, 24 h; % of positive control, neutral wells = 0;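 active means mean activation of at least 80% with every replicate also reaching 80%; inconclusive means mean reaches 80% but some replicate falls short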;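 further: 0% = neutral control wells and 100% = parthenolide positive control wells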
# FXN GAA850 act: FXN promoter activators, primary screen, cell-based, luciferase luminescence, HEK293 lucGAA850 | HEK293 lucGAA850 FXN promoter luciferase reporter, 24 h; percent of 10 µM SAHA response | activation, % at 6 µM | 360,000 compounds, 0.56% hits | AID 540364, 2011;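 active means activation above the average of all compounds screened plus 3 SD, cutoff fixed separately per campaign, cut at about 7.5% in these data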;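 further: 0% = DMSO wells and 100% = 10 µM SAHA wells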
# esBAF inh: Bmi1 luciferase reporter increase in mESCs, primary screen, esBAF inhibitor project, mouse ES cells, Bmi1 luciferase knock-in, single point. 24 h; 100% = twice the neutral-well signal. reporter increase, % at 12.5 µM. 350,000 compounds, 2% hits. AID 602393, 2012; in the data active means activation above about 40%; inconclusive means no clear call, values can overlap the other calls;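 further: 0% = median of the plate's neutral control wells and 100% = double that signal; a rise in the Bmi1 reporter signal indicates esBAF inhibition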
# C2C12 statin: suppressors of statin myotoxicity in C2C12 myotubes, primary screen, cell-based, single point, plate reader; C2C12 myotubes + simvastatin, ATP luminescence, 48 h; scaled: DMSO 0, geranylgeraniol control 100; rescue of ATP level, % at 7.49 µM; 330,000 compounds, 0.78% hits; AID 602340, 2012;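 active means mean ATP rescue above about 67%, or every replicate alone reaching that limit, limit read from the data, passing the limit was not always enough; inconclusive means no clear call, values can overlap the other calls; inactive means mean under the limit and some replicate under it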;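 further: myotubes were challenged with 10 µM simvastatin during compound exposure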
# Wnt act: Wnt/beta-catenin pathway activators, primary screen, cell-based, plate reader, single point; AID 743398, 2014; Wnt/beta-catenin reporter cell assay, activator; activation, % at 9.35 µM; 300,000 compounds, 1.2% hits; in the data active means activation above about 30%, passing the limit was not always enough; inconclusive means no clear call, values can overlap the other calls;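 further: 0% = neutral control wells and 100% = positive control wells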
# * = called active by the depositor; u = inconclusive; x = no result shown. Rows were chosen to be rich in hits. Some 3.3% of all compounds tested hit in one or more screens of this group.
SMILES,MITF TRPM1 HTS,FXN GAA850 act,esBAF inh,C2C12 statin,Wnt act
Cc1nc(-c2ccc(Cl)cc2)sc1C1(C)CC(c2ccccc2)=NO1 (stereo not given),55,4,59*,-5,29
COc1cc(S(=O)(=O)N2CCN(C(=O)c3ccccc3F)CC2)c(OC)cc1NC(C)=O,-3,-2,-5,102*,x
O=C(NNC(=O)c1ccc2ccccc2c1O)NC1CCCCC1,-5,1,0,1,2
CCN(CC)c1ccc(CNc2ccc3c(c2)ncn3CC)cc1,x,x,x,x,0
C[C@@H]1CCCCO[C@@H](CN(C)S(=O)(=O)c2ccc(F)cc2)[C@@H](C)CN([C@H](C)CO)C(=O)c2cc(NC(=O)CCCN(C)C)ccc2O1,x,x,1,x,x
O=c1c2ccccc2oc2cc(NCCCN3CCOCC3)ccc12,106*,5,43*,-7,44*
CCCNC(=O)C[C@H]1C[C@H]2c3cc(NC(=O)NC4CCCC4)ccc3O[C@H]2[C@@H](CO)O1,x,x,-6,-5,x
N/C(=N\OC(=O)c1ccc2c(c1)OCO2)c1cccc(Br)c1,116*,7,67*,3,17
O=C(COc1ncnc2cc(Cl)ccc12)c1ccccc1,31,2,71*,1,-1
Cc1ccc(C2=NOC3(CC(=O)N(c4ccccc4)C3=O)C2)cc1 (stereo not given),3,-1,3,76*,-1
C[C@@H]1CN([C@@H](C)CO)C(=O)Cc2cc(NC(=O)c3ccncc3)ccc2O[C@@H]1CN(C)C(=O)NC1CCCCC1,x,x,4,8,x
O=C(c1cc(COc2ccc(F)cc2Cl)on1)N1C[C@H]2CC[C@H]1C2,78,5,43*,-3,0
O=C(Nc1ccccc1N1CCCC1)c1ccc(N2CCCC2=O)cc1,14,1,13,-9,6
Cc1cnc(NC(=O)C2CCC(C(C)(C)C)CC2)s1 (stereo not given),52,3,34,-24,12
COc1ccc(OCc2cc(C(=O)N(C)C(C)c3ccon3)no2)c(Cl)c1 (stereo not given),69,4,73*,0,19
O=C(NC1CCCCC1)C(c1cccs1)N(C(=O)c1ccco1)c1ccc2c(c1)OCCO2 (stereo not given),-1,-2,78*,x,0
O=C(NCCN1CCOCC1)c1cc(Cl)ccc1Cl,x,1,-14,0,-2
Nc1nc(OCc2ccccc2)c2[nH]cnc2n1,-17,5,-4,4,3
CN(C)CC(=O)Nc1ccc2c(c1)[C@@H]1C[C@@H](CC(=O)NCc3ccc(Cl)cc3)O[C@H](CO)[C@@H]1O2,x,x,8,-5,x
O=C(NN1C(=O)c2ccccc2C1=O)C1CCCCC1,-10,0,-6,100*,x
O=S(=O)(NCC1CCN(S(=O)(=O)c2ccccc2)CC1)c1ccccc1,0,1,-3,137*,-3
C=CCn1c(=NC(=O)c2cccc(N3C(=O)CCC3=O)c2)sc2cccc(OC)c21,11,-1,-5,-11,1
COc1ccc(CN(C)C[C@H]2OCCCC[C@H](C)Oc3ccc(NC(=O)NC(C)C)cc3C(=O)N([C@H](C)CO)C[C@@H]2C)cc1,x,x,-9,-3,x
CC(=O)N1c2ccccc2Oc2cc3ccccc3cc21,38,5,x,x,u
Cc1c(NC(=O)c2ccc([N+](=O)[O-])o2)cccc1-c1nc2ncccc2o1,-77,1,3,107*,-2
SMILES,MITF TRPM1 HTS,FXN GAA850 act,esBAF inh,C2C12 statin,Wnt act
Cc1nn(-c2ccc(Cl)c(Cl)c2)c(=O)c2ccccc12,22,0,27,x,13
O=C(c1cc(=O)[nH]c2ccccc12)N1CCN(c2ccc([N+](=O)[O-])cc2)CC1,-13,-2,-2,11,39*
CC1CCN(c2ccc3c(c2)S(=O)(=O)c2ccccc2C3=O)CC1,86*,4,53*,-14,52*
CCOC(=O)c1cnc2c(-c3ccccc3)cnn2c1C,73,3,x,x,56*
C/C(NC(=O)c1cccc(F)c1)=C1/C(=O)C[C@@H]2[C@H]1C2(C)C,109*,4,65*,128*,x
CCc1cc(Cn2nc(-c3ccccc3C)cc2C(=O)O)on1,4,1,1,2,1
O=C(O)COn1c(-c2ccccc2)nc2ccc([N+](=O)[O-])cc21,59,2,49*,105*,12
C[C@H]1CN([C@@H](C)CO)C(=O)c2cccc(NC(=O)C3CC3)c2O[C@@H]1CN(C)Cc1ccc(Cl)c(Cl)c1,x,x,-2,14,x
CCCCOc1ccc(-c2ncc([N+](=O)[O-])cn2)cc1,x,2,83*,2,40*
CN(C)C(=O)c1cccc(-c2ccc3c(c2)[C@@H]2[C@@H](CCN2C(=O)c2ccc4c(c2)OCO4)[C@H](CO)N3)c1,x,x,6,-20,x
Cc1ccc(S(=O)(=O)Nc2cccc3c2O[C@@H](CN(C)C(=O)Nc2ccc4c(c2)OCO4)[C@@H](C)CN([C@H](C)CO)C3=O)cc1,x,x,18,-17,x
C[C@@H]1CCCCO[C@H](CN(C)C(=O)Nc2ccc3c(c2)OCO3)[C@H](C)CN([C@@H](C)CO)C(=O)c2cc(NS(=O)(=O)c3ccc(F)cc3)ccc2O1,x,x,10,92*,x
O=C(Nc1nc2cc3c(cc2s1)OCO3)C1CCCCC1,76,4,x,x,32*
Cc1cccc(C)c1NC(=O)N1CCN(c2nc3ccccc3s2)CC1,-8,-1,48*,36,2
CCc1ccc(N(C(=O)c2ccco2)C(C(=O)NC2CCCC2)c2ccco2)cc1 (stereo not given),5,0,50*,17,x
COc1ccc(C(=O)COc2ccc(C)cc2NC(C)=O)cc1,x,4,x,x,56*
CCCn1nnc(NC(=O)c2cccc(OCC)c2)n1,37,2,19,-2,10
C[C@@H]1CCCCO[C@@H](CN(C)Cc2ccc3c(c2)OCO3)[C@H](C)CN([C@@H](C)CO)C(=O)c2cc(NS(=O)(=O)c3cccs3)ccc2O1,x,x,-5,x,x
CNc1ccccc1C(=O)OCC(=O)c1ccc(F)cc1,2,1,x,x,4
CCC(=O)N(C)C[C@H]1Oc2cc(C#CC(C)(C)O)ccc2S(=O)(=O)N([C@@H](C)CO)C[C@@H]1C,x,x,3,-13,x
COc1ccc(CN(C)C[C@@H]2Oc3c(NS(=O)(=O)c4c(C)noc4C)cccc3C(=O)N([C@H](C)CO)C[C@@H]2C)cc1,x,x,-1,55,x
Cc1ccc(S(=O)(=O)Nc2cccc3c2O[C@@H](CN(C)CC2CCCCC2)[C@H](C)CN([C@H](C)CO)C3=O)cc1,x,x,1,1,x
CN(C)S(=O)(=O)c1cccc(C(=O)Nc2ccc3c(c2)CCC3)c1,48,3,10,-20,25
COc1ccccc1C(=O)Nc1nnc(SCC(=O)NC2CCCC2)s1,91*,4,-5,7,x
CCCNC(=O)C[C@H]1CC[C@@H]2[C@@H](COc3ccc(NC(=O)c4cccc(Cl)c4)cc3C(=O)N2C)O1,x,x,6,10,x

# High-throughput results (PubChem)
